Screening results as filed in PubChem BioAssay.
UCHL1 block – inhibitors of human UCHL1 deubiquitinase; purified UCHL1, Ub-rhodamine cleavage fluorescence; inhibition, % at 20 µM; 47,000 tested, 0.2% active; AID 1645859
Target sequence (P09936 whole entry, looked up): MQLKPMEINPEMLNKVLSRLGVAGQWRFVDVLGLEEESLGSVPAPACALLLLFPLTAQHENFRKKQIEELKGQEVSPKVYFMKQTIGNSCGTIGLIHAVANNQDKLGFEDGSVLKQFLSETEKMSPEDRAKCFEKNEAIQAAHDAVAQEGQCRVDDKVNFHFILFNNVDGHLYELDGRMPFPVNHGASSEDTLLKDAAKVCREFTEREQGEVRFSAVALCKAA
USP10 block – human USP10 deubiquitinase inhibition. Q14694. purified USP10, Ub-rhodamine fluorescence, 60 min. inhibition, % at 20 µM. 47,000 tested, 1.1% active. AID 1645856
USP7 inh – inhibitors of human USP7 deubiquitinase. 47,000 tested, 0.3% active. purified USP7, Ub-rhodamine cleavage fluorescence. inhibition, % at 20 µM. Q93009. AID 1645854
USP8 inh – blocks human USP8 ubiquitin-rhodamine cleavage; P40818; purified USP8, Ub-rhodamine cleavage fluorescence, 30 min; inhibition, % at 20 µM; 47,000 tested, 4.2% active
* hit, by the source's call; . = no result given. Rows were chosen to be rich in hits. Some 4.6% of all compounds tested hit in one or more screens of this group. No stated cut-off is given here; in the data, active means inhibition above about 30%; inactive means the rest.

SMILES	UCHL1 block	USP10 block	USP7 inh	USP8 inh
Cc1ccc(NC(=O)CC(c2ccccc2C)n2cccc2)cc1F (configuration not stated)	-4.8	-1.8	-2.7	-21.0
CC(=O)Nc1cc(CCC2CCN(Cc3ccc4nccnc4c3)CC2)ccn1	4.2	-5.7	5.1	-34.7
O=C1COc2ccc(Cl)cc2CN1Cc1ccccc1	0.1	1.4	-10.6	-1.9
O=C(Nc1nc2ccc(F)cc2s1)c1cc(Cl)sc1Cl	-0.2	25.9	15.2	70.1*
COc1ccc(CNC(=O)C2CCCN(S(=O)(=O)Cc3ccc(Cl)cc3)C2)cc1 (configuration not stated)	4.1	5.7	5.1	24.8
Cc1ccc(-n2cc(C(=O)N3CCN(c4ccccc4)CC3)nn2)cc1	0.0	6.1	1.6	39.6*
CCN1CCc2nc(-c3ccccc3)n(CC(=O)N3CCOc4ccc(C)cc43)c(=O)c2C1	1.0	-5.0	3.7	58.6*
COc1cc(/C=C2\Oc3cc(OCC=C(C)C)ccc3C2=O)cc(OC)c1OC	-6.2	-3.5	-3.3	-3.3
Cc1ccc(C)c(Cn2cnc3c(nnn3-c3cccc(F)c3)c2=O)c1	3.3	15.5	24.6	53.6*
CS(=O)(=O)c1ccc(-c2nnc(NC(=O)c3ccco3)o2)cc1	0.1	1.9	4.5	-1.6
Cn1cc(S(=O)(=O)Nc2cnn(Cc3cccc(Cl)c3)c2)cn1	5.7	3.5	-3.2	77.0*
Cc1ccc(OC(C)C(=O)N2CCN(Cc3cc(=O)n4ccsc4n3)CC2)cc1 (configuration not stated)	1.5	-1.5	2.7	-4.5
COc1cc(NC(=O)c2ccc(Cl)cc2)c(OC)cc1NC(=O)CN1CCOCC1	-2.7	-2.3	-9.9	-18.8
COc1ccc(CCNC(=O)Cn2c(=O)n(CCCCC(=O)NCc3ccc4c(c3)OCO4)c(=O)c3ccccc32)cc1OC	4.0	19.1	9.0	-3.4
CCn1c(N2CCC(C(=O)NC(C)c3cccs3)CC2)nc2ccccc21 (configuration not stated)	-0.9	2.1	-4.4	-0.3
O=C(c1ccco1)N1CCC2(CC1)CC1(CO2)Nc2ccccc2-n2cccc21 (configuration not stated)	16.5	-5.2	-9.3	67.5*
CC(c1ccccc1)N1CC(O)=C(c2nc3ccccc3s2)C1=N (configuration not stated)	0.1	45.0*	30.2*	89.6*
Cc1nnc(NC(=O)C2CCN(S(=O)(=O)c3ccc4ccccc4c3)CC2)o1	-0.1	5.2	-4.5	-267.6
CC(OC(=O)c1ccc(N2CCCC2=O)cc1)C(=O)Nc1ccc2c(c1)OCO2 (configuration not stated)	0.4	0.2	2.7	55.7*
CCOc1ccc(-n2c(O)c(C3NCCc4c3[nH]c3ccc(OC)cc43)c(=O)[nH]c2=O)cc1 (configuration not stated)	-10.0	-8.0	.	-26.4
Cc1ccc(-n2cc(C(=O)N3CCc4ccccc4C3)nn2)cc1	-2.1	0.7	0.2	19.1
O=C1CC[C@H](O)c2cccc(O)c21	0.0	2.3	0.1	0.4
COc1cccc(CN2CCC([C@@H]3C[C@H](C(F)(F)F)n4ncnc4N3)CC2)c1OC	-2.8	-0.6	1.0	2.4
O=C(Nc1ccc(Cl)cc1)C1CCCN(c2ncccn2)C1 (configuration not stated)	2.6	-0.7	1.0	32.6*
Cn1cc(-c2cnc(CC3CCCN(C(=O)C(C)(C)C)C3)cn2)cn1 (configuration not stated)	-1.4	2.3	-1.1	1.2
SMILES	UCHL1 block	USP10 block	USP7 inh	USP8 inh
O=C(OCC(=O)N1CCc2ccccc21)c1cc([N+](=O)[O-])ccc1NCCO	1.7	2.0	-12.1	-4.8
O=C(CSc1ccccc1)Nc1cccc2nsnc12	3.8	9.0	2.9	53.1*
CCOc1ccc(-c2nnc(NC(=O)C3CCN(S(=O)(=O)c4ccc5c(c4)CCC5)CC3)o2)cc1	8.7	43.8*	22.7	-120.4
CC1=NOC(CNS(=O)(=O)c2ccc(F)c(F)c2)C1 (configuration not stated)	1.8	1.3	4.3	11.3
Cc1cccc(-n2ccc(=O)c(-c3nc(-c4ccc(Cl)c(F)c4)no3)n2)c1	1.0	-0.1	3.4	10.7
CN(C)c1ccc(NC(=O)c2ccc(Cn3cc([N+](=O)[O-])cn3)cc2)cc1	1.8	3.2	0.0	45.7*
N#Cc1c(-c2ccco2)ccn2nc(-c3ccc(Cl)cc3Cl)nc12	1.0	-3.8	2.3	43.1*
O=C(Nc1cnc(-c2cccc(Cl)c2)nc1)C1CCC1	2.9	2.8	-167.0	30.0*
O=C(Cn1c(COc2ccccc2)nc2ccccc21)Nc1cc(Cl)ccc1Cl	3.4	26.4	11.7	55.5*
COc1cccc(NC(=O)CCc2nnc3n(CCCOC(C)C)c(=O)c4ccccc4n23)c1	3.7	4.0	.	80.6*
COc1ccc(C)cc1S(=O)(=O)NNc1nc(C)cc(C)n1	0.0	1.9	4.8	76.4*
Nc1nc(-c2ccc(Br)s2)ns1	0.0	-1.1	1.2	-219.6
COc1ccc(NC(=O)C2[C@@H]3C(=O)N(c4ccc5c(c4)OCO5)C(=O)[C@@H]3[C@H]3c4ccccc4C=CN23)cc1 (some centres not stated)	-157.2	-4.7	-86.1	55.4*
Cc1ccc(S(=O)(=O)N2CC(C(=O)N3CCOCC3)Oc3ccc(C)cc32)cc1 (configuration not stated)	-1.0	-2.9	-4.0	-4.3
COc1cc2c(cc1OC)CN(Cc1cc(=O)n3ccsc3n1)CC2	-14.9	-11.7	-21.9	55.7*
O=C(NCc1ccc(F)cc1)N1CCC(Nc2cccnc2)C1 (configuration not stated)	-8.2	-6.3	-19.6	35.4*
COc1ccccc1N1CCN(C(=O)Cc2ccccc2[N+](=O)[O-])CC1	-1.9	-2.1	-5.3	-4.8
CC(=O)[C@H]1c2c(c(O)c3c(O)cccc3c2-c2c3c(c(O)c4c(O)cccc24)C(=O)C[C@](C)(O)[C@H]3C(C)=O)C(=O)C[C@]1(C)O	23.3	26.5	13.5	64.2*
CCc1ccc(NC(=O)C(C)Nc2ccccc2NCCc2ccccc2)cc1 (configuration not stated)	-0.3	-5.3	-3.5	64.1*
Cc1ccc(N2CC(c3nc4ccccc4n3CCCOc3ccccc3)CC2=O)cc1 (configuration not stated)	7.0	14.3	6.7	23.7
CN(C(=O)Cn1c(=O)c2cnc(-c3ccccc3)nc2n(C)c1=O)C1CCCCC1	0.5	-1.1	0.8	16.2
O=C(Cn1c(=O)n(Cc2ccc3c(c2)OCO3)c(=O)c2ncccc21)c1ccc(Cl)cc1	0.8	7.8	1.6	72.9*
Cc1cc(C)cc(N(CCC(=O)Nc2ccc(N3CCOCC3)cc2)S(=O)(=O)c2ccc(Cl)cc2)c1	3.7	10.4	9.1	32.3*
Cn1c(CCNC(=O)c2[nH]nc3c2CCc2ccccc2-3)nc2ccccc21	-2.3	17.9	-1.2	59.4*
COc1ccc(Cc2noc(C3(C)CCOCC3)n2)cc1	-1.4	-0.3	-4.7	1.1
COc1ccc(Nc2nc3c(S(=O)(=O)c4ccc(C)cc4)nnn3c3ccsc23)c(OC)c1	8.3	37.8*	14.0	21.4
CC(=O)c1cccc(NC(=O)c2ccc3c(c2)CCN3C(=O)C2CC2)c1	-0.4	-0.1	-2.6	-11.3
O=C(CN(Cc1ccccc1)S(=O)(=O)c1ccc(Cl)cc1)Nc1ccc(N2CCOCC2)cc1	0.0	1.7	-1.7	37.4*
O=C(c1cccnc1)N1CCC2(CC1)CC1(CO2)Nc2ccccc2-n2cccc21 (configuration not stated)	1.6	-1.3	-3.1	92.9*
